Source: the supplement of paper PMC10849652
Targets with a hit are over-represented here; the source holds about 7,900 in all. About 0.6% of all pairs of compound and target were hits.

How the values were obtained:
Assay in all cases: log2 fold change, soluble protein after heating vs DMSO (PISA); higher = thermal stabilisation; K562 cells, 10 uM, 30 min; active = over 0.2 and 3.5 SD of the protein, either way, in both replicates (recomputed)
[1] = compound: CC1=C(C=C(C=C1)NC(=O)C2=CC(=CC=C2)C(C)(C)C#N)NC3=CC4=C(C=C3)N=CN(C4=O)C
Outline: (§1)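 K562 cells (2×10^6 cells/mL) were treated with 10 μM compound for 30 min, and aliquots were heated for 3 min over 48°C-58°C. Pooled aliquots were extracted in PBS with 0.5% NP-40 at 4°C, and the supernatant after 21,000xg for 90 min was measured by TMTpro 16plex LC-MS/MS with channel sums equalised. Reported thermal stability, relative to control samples and from duplicates, is a log2 fold change.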

[2] = compound: CC1=C(C=C(C=C1)NC(=O)C2=CC(=CC=C2)N(C)C)NC(=O)C3=CC=C(C=C3)O
Outline: as §1

[3] = compound: CC1=CC=C(C=C1)SC2=C3C=C(SC3=CN=C2)C(=O)N
Outline: as §1

[4] = compound: CC1=NC(=CC=C1)C2=C(N=C(N2)C(C)(C)C)C3=CC4=NC=CN=C4C=C3
Outline: as §1

Nexturastat A = compound: CCCCN(Cc1ccc(C(=O)NO)cc1)C(=O)Nc1ccccc1 [Nexturastat A]
Outline: as §1

vemurafenib = compound: CCCS(=O)(=O)Nc1ccc(F)c(C(=O)c2c[nH]c3ncc(-c4ccc(Cl)cc4)cc23)c1F [vemurafenib]
Outline: as §1

[5] = compound: CCCS(=O)(=O)Nc1ccc(F)c(C(=O)c2c[nH]c3ncc(Cl)cc23)c1F
Outline: as §1

[6] = compound: CCCc1cc(C)[nH]c(=O)c1CNC(=O)c1cc(-c2ccnc(N3CCN(C)CC3)c2)cc2c1cnn2C(C)C
Outline: as §1

givinostat = compound: CCN(CC)Cc1ccc2cc(COC(=O)Nc3ccc(C(=O)NO)cc3)ccc2c1 [givinostat]
Outline: as §1

barasertib = compound: CCN(CCCOc1ccc2c(Nc3cc(CC(=O)Nc4cccc(F)c4)[nH]n3)ncnc2c1)CCOP(=O)(O)O [barasertib]
Outline: as §1

Measured: log2 fold change

MFF (UniProt Q9GZY8)
inactive: [1] -0.036 | [2] 0.002 | [3] 0.039 | [4] 0.02 | Nexturastat A 0.006 | vemurafenib -0.013 | [5] 0.018 | [6] -0.117 | givinostat 0.033 | barasertib 0.036

LARP4 isoform 4 (UniProt Q71RC2)
Sequence of UniProt Q71RC2 (Q71RC2 whole entry, looked up): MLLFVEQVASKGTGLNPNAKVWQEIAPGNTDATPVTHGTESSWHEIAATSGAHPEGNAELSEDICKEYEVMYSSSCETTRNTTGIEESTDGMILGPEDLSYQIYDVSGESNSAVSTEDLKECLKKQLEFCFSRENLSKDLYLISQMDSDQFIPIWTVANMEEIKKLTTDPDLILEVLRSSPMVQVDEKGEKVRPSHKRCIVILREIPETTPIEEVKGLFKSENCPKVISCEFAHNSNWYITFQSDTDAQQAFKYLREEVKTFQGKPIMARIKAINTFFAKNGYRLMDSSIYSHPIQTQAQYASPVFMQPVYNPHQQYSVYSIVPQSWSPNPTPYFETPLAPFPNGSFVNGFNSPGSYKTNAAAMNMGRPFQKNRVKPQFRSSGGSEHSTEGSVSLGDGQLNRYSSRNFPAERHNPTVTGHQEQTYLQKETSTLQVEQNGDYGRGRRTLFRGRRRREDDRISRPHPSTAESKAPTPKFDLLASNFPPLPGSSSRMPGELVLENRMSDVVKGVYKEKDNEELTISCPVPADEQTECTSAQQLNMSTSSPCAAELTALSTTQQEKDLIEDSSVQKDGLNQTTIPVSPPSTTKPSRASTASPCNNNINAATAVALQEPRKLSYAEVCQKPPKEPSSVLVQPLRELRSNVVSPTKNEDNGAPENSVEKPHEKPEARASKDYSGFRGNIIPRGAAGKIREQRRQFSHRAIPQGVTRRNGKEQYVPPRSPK
inactive: [1] 0.066 | [2] 0.005 | [3] -0.041 | [4] -0.002 | Nexturastat A 0.251 | vemurafenib -0.017 | [5] 0.018 | [6] 0.054 | givinostat 0.04 | barasertib -0.053

INPP5B (UniProt P32019)
inactive: [1] 0.02 | [2] -0.06 | [3] -0.071 | [4] 0.007 | Nexturastat A 0.096 | vemurafenib -0.006 | [5] -0.004 | [6] 0.062 | givinostat 0.105 | barasertib 0.069

MARK3 (UniProt P27448)
inactive: [1] -0.017 | [2] 0.02 | [3] 0.067 | [4] -0.029 | Nexturastat A 0.074 | vemurafenib 0 | [5] 0.004 | [6] 0.077 | givinostat 0.038 | barasertib 0.023

LONP2 (UniProt Q86WA8)
Sequence of UniProt Q86WA8 (Q86WA8 whole entry, looked up): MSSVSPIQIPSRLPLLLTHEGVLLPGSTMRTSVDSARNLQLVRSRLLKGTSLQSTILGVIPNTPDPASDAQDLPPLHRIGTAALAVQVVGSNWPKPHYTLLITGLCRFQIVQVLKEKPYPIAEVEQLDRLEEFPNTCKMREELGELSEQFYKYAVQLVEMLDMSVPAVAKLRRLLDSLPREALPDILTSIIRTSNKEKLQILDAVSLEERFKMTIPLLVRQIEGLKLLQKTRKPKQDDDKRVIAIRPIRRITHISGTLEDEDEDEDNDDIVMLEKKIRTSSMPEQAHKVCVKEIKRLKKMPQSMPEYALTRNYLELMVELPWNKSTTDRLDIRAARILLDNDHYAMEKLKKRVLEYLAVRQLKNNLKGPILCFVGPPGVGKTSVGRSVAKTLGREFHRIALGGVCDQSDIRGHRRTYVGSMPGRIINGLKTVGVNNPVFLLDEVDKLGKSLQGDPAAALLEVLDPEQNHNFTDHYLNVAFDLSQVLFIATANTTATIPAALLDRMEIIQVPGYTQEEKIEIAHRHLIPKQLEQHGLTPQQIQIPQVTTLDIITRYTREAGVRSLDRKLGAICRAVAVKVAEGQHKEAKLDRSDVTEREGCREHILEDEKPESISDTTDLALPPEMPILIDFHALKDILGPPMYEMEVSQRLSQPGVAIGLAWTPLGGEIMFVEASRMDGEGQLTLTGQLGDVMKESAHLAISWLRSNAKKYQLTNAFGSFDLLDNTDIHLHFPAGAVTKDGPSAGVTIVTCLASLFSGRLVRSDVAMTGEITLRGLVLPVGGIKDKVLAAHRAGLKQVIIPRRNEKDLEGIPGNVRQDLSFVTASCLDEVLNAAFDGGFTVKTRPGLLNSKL
inactive: [1] 0.173 | [2] -0.119 | [3] 0.08 | [4] 0.009 | Nexturastat A -0.083 | vemurafenib 0.128 | [5] -0.137 | [6] 0.013 | givinostat -0.05 | barasertib -0.056

LTV1 (UniProt Q96GA3)
Sequence of UniProt Q96GA3 (Q96GA3 whole entry, looked up): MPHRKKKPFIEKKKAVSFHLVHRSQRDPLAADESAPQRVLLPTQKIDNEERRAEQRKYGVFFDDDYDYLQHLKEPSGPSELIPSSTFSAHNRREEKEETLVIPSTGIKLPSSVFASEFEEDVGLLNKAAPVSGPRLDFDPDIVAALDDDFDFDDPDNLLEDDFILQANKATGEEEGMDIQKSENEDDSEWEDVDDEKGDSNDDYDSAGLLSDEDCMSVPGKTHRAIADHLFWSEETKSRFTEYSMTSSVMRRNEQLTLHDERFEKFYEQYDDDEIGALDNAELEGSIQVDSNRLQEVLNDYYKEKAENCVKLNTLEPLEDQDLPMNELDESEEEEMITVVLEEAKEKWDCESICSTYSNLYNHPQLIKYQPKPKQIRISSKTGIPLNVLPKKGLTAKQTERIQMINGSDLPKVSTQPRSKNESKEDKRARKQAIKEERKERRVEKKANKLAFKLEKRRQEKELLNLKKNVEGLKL
inactive: [1] 0.044 | [2] -0.04 | [3] -0.04 | [4] -0.035 | Nexturastat A 0.248 | vemurafenib -0.075 | [5] -0.008 | [6] -0.011 | givinostat -0.025 | barasertib -0.075

KIF11 (UniProt P52732)
Sequence of UniProt P52732 (P52732 whole entry, looked up): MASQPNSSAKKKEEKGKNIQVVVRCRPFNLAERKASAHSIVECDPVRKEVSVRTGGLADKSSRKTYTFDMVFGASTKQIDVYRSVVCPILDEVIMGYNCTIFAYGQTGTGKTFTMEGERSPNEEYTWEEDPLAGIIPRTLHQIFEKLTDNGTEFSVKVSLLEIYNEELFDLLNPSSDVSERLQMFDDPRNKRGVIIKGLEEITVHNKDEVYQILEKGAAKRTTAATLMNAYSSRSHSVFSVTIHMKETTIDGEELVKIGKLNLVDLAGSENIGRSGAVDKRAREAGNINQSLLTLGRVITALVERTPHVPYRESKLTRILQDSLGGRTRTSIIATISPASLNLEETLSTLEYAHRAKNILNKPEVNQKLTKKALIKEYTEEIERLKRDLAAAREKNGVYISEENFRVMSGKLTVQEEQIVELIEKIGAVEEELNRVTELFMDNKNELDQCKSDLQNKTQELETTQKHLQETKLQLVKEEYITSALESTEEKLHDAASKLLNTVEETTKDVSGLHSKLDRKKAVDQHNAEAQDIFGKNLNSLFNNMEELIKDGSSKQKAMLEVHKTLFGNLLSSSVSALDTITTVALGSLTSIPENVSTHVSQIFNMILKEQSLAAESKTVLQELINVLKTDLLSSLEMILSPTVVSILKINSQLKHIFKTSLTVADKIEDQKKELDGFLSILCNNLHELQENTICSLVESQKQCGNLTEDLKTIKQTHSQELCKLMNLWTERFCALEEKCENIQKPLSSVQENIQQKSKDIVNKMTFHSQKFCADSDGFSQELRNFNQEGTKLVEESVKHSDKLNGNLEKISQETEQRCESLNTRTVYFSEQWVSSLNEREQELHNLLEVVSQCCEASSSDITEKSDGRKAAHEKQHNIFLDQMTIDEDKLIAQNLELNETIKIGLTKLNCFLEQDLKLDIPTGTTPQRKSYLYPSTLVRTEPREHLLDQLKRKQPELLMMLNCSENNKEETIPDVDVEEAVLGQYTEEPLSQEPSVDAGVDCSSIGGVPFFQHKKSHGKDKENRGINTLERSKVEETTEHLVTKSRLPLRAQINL
inactive: [1] -0.032 | [2] -0.119 | [3] -0.005 | [4] -0.033 | Nexturastat A 0.155 | vemurafenib 0.071 | [5] 0.077 | [6] 0.076 | givinostat 0.09 | barasertib 0.049

INPP1 (UniProt P49441)
inactive: [1] 0.039 | [2] 0.016 | [3] 0.054 | [4] 0.052 | Nexturastat A 0.061 | vemurafenib 0.031 | [5] -0.071 | [6] 0.079 | givinostat -0.032 | barasertib -0.03

MAPK9 (UniProt P45984)
inactive: [1] 0 | [2] -0.011 | [3] -0.078 | [4] 0.044 | Nexturastat A -0.057 | vemurafenib -0.005 | [5] -0.07 | [6] 0.034 | givinostat 0.038 | barasertib -0.022

INTS5 (UniProt Q6P9B9)
Sequence of UniProt Q6P9B9 (Q6P9B9 whole entry, looked up): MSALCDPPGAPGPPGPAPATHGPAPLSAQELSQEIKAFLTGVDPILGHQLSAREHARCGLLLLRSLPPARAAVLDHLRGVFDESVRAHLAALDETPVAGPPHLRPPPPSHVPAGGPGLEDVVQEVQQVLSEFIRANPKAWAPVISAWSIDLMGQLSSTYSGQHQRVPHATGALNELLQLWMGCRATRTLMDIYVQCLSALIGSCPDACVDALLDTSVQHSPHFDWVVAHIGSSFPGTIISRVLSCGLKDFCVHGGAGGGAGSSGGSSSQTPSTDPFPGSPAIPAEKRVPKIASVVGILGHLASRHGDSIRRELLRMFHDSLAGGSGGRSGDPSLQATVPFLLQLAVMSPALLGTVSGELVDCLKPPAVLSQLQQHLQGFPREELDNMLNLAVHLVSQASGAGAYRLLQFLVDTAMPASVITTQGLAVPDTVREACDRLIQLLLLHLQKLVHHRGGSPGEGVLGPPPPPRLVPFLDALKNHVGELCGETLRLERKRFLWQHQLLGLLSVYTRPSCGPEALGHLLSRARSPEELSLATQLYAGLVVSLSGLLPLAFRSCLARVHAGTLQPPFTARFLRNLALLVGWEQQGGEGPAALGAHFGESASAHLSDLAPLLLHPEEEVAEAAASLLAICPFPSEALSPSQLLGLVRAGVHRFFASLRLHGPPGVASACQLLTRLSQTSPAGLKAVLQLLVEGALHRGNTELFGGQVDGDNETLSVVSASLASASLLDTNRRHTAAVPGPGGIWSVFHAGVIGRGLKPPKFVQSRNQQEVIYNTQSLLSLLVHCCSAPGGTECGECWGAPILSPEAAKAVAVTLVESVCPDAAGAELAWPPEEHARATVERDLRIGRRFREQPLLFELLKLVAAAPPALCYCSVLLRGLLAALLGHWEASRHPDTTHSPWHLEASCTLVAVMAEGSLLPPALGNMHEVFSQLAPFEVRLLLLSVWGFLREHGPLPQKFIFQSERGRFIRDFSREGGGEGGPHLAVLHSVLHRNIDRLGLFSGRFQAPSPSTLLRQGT
inactive: [1] 0.091 | [2] -0.061 | [3] 0.026 | [4] 0.042 | Nexturastat A 0.01 | vemurafenib 0.087 | [5] 0.074 | [6] 0.122 | givinostat 0.038 | barasertib 0.015

LSS (UniProt P48449)
active: givinostat 0.766
inactive: [1] -0.032 | [2] -0.122 | [3] -0.071 | [4] 0.054 | Nexturastat A 0.012 | vemurafenib 0.03 | [5] 0.073 | [6] 0 | barasertib 0.382

MIEF1 (UniProt Q9NQG6)
Sequence of UniProt Q9NQG6 (Q9NQG6 whole entry, looked up): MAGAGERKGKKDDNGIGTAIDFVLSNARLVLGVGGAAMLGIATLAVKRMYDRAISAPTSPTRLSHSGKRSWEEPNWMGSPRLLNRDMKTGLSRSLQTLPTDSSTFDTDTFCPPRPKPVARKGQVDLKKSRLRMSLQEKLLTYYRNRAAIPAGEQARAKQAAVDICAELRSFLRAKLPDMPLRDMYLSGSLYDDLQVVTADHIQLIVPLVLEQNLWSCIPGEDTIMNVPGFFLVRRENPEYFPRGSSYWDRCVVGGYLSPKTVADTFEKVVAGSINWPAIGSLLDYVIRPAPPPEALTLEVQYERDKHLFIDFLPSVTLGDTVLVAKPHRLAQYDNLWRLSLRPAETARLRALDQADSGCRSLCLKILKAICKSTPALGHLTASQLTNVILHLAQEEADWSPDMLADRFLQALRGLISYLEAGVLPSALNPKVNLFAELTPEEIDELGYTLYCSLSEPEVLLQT
inactive: [1] 0.054 | [2] 0.009 | [3] 0.023 | [4] 0.13 | Nexturastat A -0.067 | vemurafenib -0.02 | [5] 0.019 | [6] 0.008 | givinostat -0.044 | barasertib 0.015

LEMD3 (UniProt Q9Y2U8)
inactive: [1] -0.066 | [2] -0.071 | [3] -0.005 | [4] -0.017 | Nexturastat A 0.026 | vemurafenib 0.056 | [5] 0.005 | [6] 0.054 | givinostat 0.077 | barasertib 0.023

MAP1LC3B2 (UniProt A6NCE7)
inactive: [1] 0.021 | [2] -0.034 | [3] -0.029 | [4] 0.04 | Nexturastat A -0.028 | vemurafenib 0.088 | [5] 0.01 | [6] 0.041 | givinostat 0.038 | barasertib 0

LSR (UniProt Q86X29)
inactive: [1] -0.051 | [2] 0.016 | [3] -0.05 | [4] -0.05 | Nexturastat A -0.074 | vemurafenib -0.028 | [5] -0.061 | [6] -0.019 | givinostat -0.046 | barasertib -0.016

KIF3B (UniProt O15066)
inactive: [1] -0.082 | [2] 0.05 | [3] -0.022 | [4] -0.042 | Nexturastat A 0.097 | vemurafenib 0.018 | [5] 0.017 | [6] -0.019 | givinostat 0.067 | barasertib -0.062

MICU1 isoform 3 (UniProt Q9BPX6)
Sequence of UniProt Q9BPX6 (Q9BPX6 whole entry, looked up): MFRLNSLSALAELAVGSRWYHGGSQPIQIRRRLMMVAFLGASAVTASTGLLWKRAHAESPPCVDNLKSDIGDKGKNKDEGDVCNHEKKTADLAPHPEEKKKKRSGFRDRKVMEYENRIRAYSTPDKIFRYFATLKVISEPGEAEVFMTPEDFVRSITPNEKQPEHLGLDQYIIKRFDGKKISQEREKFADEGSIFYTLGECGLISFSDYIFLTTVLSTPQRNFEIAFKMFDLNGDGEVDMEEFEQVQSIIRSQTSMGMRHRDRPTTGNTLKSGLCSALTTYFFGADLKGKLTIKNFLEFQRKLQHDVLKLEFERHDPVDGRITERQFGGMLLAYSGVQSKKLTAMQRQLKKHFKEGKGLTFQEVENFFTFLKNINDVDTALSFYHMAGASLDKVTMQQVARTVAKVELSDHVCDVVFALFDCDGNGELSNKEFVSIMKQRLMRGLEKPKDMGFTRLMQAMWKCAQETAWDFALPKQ
inactive: [1] -0.002 | [2] 0.052 | [3] -0.003 | [4] -0.028 | Nexturastat A 0.117 | vemurafenib -0.049 | [5] 0.042 | [6] -0.001 | givinostat 0 | barasertib 0.012

KNTC1 (UniProt P50748)
inactive: [1] -0.027 | [2] -0.003 | [3] -0.021 | [4] 0.026 | Nexturastat A 0.034 | vemurafenib 0.042 | [5] 0.036 | [6] 0.092 | givinostat 0.082 | barasertib 0.035

LRRFIP1 (UniProt Q32MZ4)
inactive: [1] -0.024 | [2] 0.003 | [3] -0.012 | [4] -0.01 | Nexturastat A 0.005 | vemurafenib -0.019 | [5] -0.027 | [6] -0.002 | givinostat 0.014 | barasertib 0.004

MDC1 (UniProt Q14676)
inactive: [1] -0.019 | [2] -0.037 | [3] -0.013 | [4] -0.076 | Nexturastat A 0.048 | vemurafenib -0.037 | [5] -0.008 | [6] 0.074 | givinostat 0.055 | barasertib -0.074

IK (UniProt Q13123)
inactive: [1] 0.032 | [2] 0.039 | [3] -0.035 | [4] -0.026 | Nexturastat A 0.093 | vemurafenib 0.086 | [5] -0.002 | [6] 0.036 | givinostat 0.021 | barasertib 0.047

JAK3 (UniProt P52333)
inactive: [1] -0.002 | [2] -0.056 | [3] 0.066 | [4] 0.099 | vemurafenib -0.032 | [5] -0.029 | [6] 0.016 | givinostat -0.16 | barasertib 0.016
active: Nexturastat A -0.478

KPNB1 (UniProt Q14974)
inactive: [1] 0.049 | [2] -0.041 | [3] 0 | [4] -0.015 | Nexturastat A 0.119 | vemurafenib 0.07 | [5] 0.076 | [6] 0.052 | givinostat 0.085 | barasertib 0.02

IGF2R (UniProt P11717)
inactive: [1] -0.039 | [2] -0.016 | [3] 0.037 | [4] -0.004 | Nexturastat A 0.014 | vemurafenib -0.022 | [5] -0.007 | [6] -0.036 | givinostat -0.018 | barasertib 0.002

MIA2 (UniProt Q96PC5)
inactive: [1] 0.009 | [2] -0.012 | [3] -0.002 | [4] -0.016 | Nexturastat A 0.015 | vemurafenib 0.003 | [5] -0.062 | [6] 0.128 | givinostat 0.003 | barasertib 0.021

KHDC4 (UniProt Q7Z7F0)
inactive: [1] -0.008 | [2] -0.055 | [3] 0.026 | [4] 0.071 | Nexturastat A 0.068 | vemurafenib 0.113 | [5] 0.017 | [6] 0.038 | givinostat 0.048 | barasertib 0.049

LUC7L2 (UniProt Q9Y383)
inactive: [1] 0.016 | [2] -0.011 | [3] 0.006 | [4] 0.089 | Nexturastat A -0.036 | vemurafenib 0.012 | [5] 0.047 | [6] 0.015 | givinostat -0.01 | barasertib 0

LRPPRC (UniProt P42704)
inactive: [1] 0.264 | [2] -0.054 | [3] 0.222 | [4] 0.336 | Nexturastat A 0.282 | vemurafenib 0.227 | [5] 0.264 | [6] -0.005 | givinostat 0.417 | barasertib 0.369
